Source: PubChem BioAssay (NCI)
This is part of a sample that, as a whole, favours compounds with a hit. Of some 83,000 tested, about 20% had one in any assay.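 For each line, cells grew in 96-well plates with the test compound present at a single concentration for 48 hours.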 A number with no mark means an inactive call. The source made the active and inactive calls.

tested on: OVCAR-3 ovarian; assay: NCI-60 one-dose screen, 48 h (100 = growth as untreated, 0 = no growth, -100 = all killed); conditions: 10 µM unless noted
Experimental: Growth inhibition of the OVCAR-3 human tumor cell line is measured as a screen for anti-cancer activity. Cells are grown in 96 well plates and exposed to the test compound for 48 hours. Compounds are tested at a single concentration, which is 10^-5 M for most compounds. The reported endpoint is percent growth (GI% or GIPRCNT), where numbers from 0 - 100% represent growth inhibition, and numbers from -100% - 0 represent cell death. For example, a value of 40 represents 60% growth inhibition. A value of 0 means no net growth occurred over the course of the experiment. A value of -40 indicates 40% of cells at the beginning of the experiment died by the end of the experiment. A value of -100 means all cells are dead at the end of the experiment.
NCI-60 Human Tumor Cell Lines Screen was performed using the standard one-dose NCI protocol, which is described in more detail at https://dtp.cancer.gov/discovery_development/nci-60/default.htm.
Compounds with GIPRCNT values below 10 were considered active. Activity score was based on GIPRCNT using the following formula: […]
Score is 0 for GIPRCNT values of 100 or above, 50 for GIPRCNT values of 0, and 100 for GIPRCNT values of -100.

In order of falling growth:
1. N#Cc1c(-c2ccccc2)nc2c(c(-c3ccc(Cl)cc3)nn2-c2ccccc2)c1-c1ccc([N+](=O)[O-])cc1  126%
2. Nc1ccc(Br)cc1C(F)(F)F  120%
3. O=c1ccc2ccc(OCCN3CCCCC3)cc2o1  113%
4. O=C(CCCCCCCC(=O)N1CCCCC1)N1CCCCC1  111%
5. COc1cc(C=C2C(=O)NC(=S)NC2=O)cc(CN2CCCC2)c1O  111%
6. CCN(CC)CCN1C(=O)c2c(c3c4ccccc4[nH]c3c3ccc4ccccc4c23)C1=O  109%
7. Cc1cc(C(=O)CCCC(=O)c2cc(C)c(O)c(C)c2)cc(C)c1O  105%
8. O=C(O)c1cn(C2CC2)c2cc(N3CCN(C(=O)N/N=C/c4cccc5ccccc45)CC3)c(F)cc2c1=O  104%
9. C=C[C@@]1(C)CC(=O)[C@@H](C(C)(C)c2cn(C)c3ccc(Br)cc23)C[C@@H]1O[Si](C)(C)C(C)(C)C  103%
10. C=CC(=O)Nc1cccc(Oc2nccc(Nc3nnc(-c4ccc(Br)cc4)s3)n2)c1  102%
11. CC(C)(C)c1ccc(S(=O)(=O)Oc2ccc(-c3sc4cc(OS(=O)(=O)c5ccc(C(C)(C)C)cc5)ccc4c3C(=O)c3ccc(OCCN4CCCCC4)cc3)cc2)cc1  102%
12. COc1ccc(CNc2ccc3nc(NC(=O)CN4CCCCCC4)sc3c2)cc1  101%
13. COc1nc(/C=C\Nc2ccc3c(c2)OCCOCCOCCOCCO3)nc(OC)n1  99.2%
14. CC1=Nc2cnc(Nc3ccc(N4CCCCC4)cc3)nc2Nc2ccccc21  94.9%
15. CCC(C)(C)c1ccc(Nc2ccc(Nc3ccc(C(C)(C)CC)cc3)cc2)cc1  89.9%
16. C#CCOc1ccc2nc(CCl)c(Cl)c(Nc3cccc(C(F)(F)F)c3)c2c1  78.2%
17. CC(C)c1ccc2c(c1)CC[C@H]1[C@](C)(C(=O)OCC#CCN3CCCC3)CCC[C@]21C  77.6%
18. CCN(CC)CCOc1ccc(/C(=C(\C)Cc2ccc(OC)cc2)c2ccc(OC(=O)NCc3ccccc3)cc2)cc1  76.1%
19. C[C@H](c1nc2ccc(C#N)cc2[nH]1)[C@H]1CC[C@H]2[C@@H]3CCC4=CC(=O)CC[C@]4(C)[C@H]3CC[C@]12C  72.1%
20. Cc1cc(Cl)nc(N2CCN(CCNc3ccnc4cc(Cl)ccc34)CC2)n1  60.7%
21. N#Cc1c(-c2ccc(Cl)cc2)nc(NN=Cc2ccc[nH]2)nc1N1CCOCC1  45.6%
22. CCOC(=O)CC[C@H](NC(=O)c1ccc(N(C)Cc2cnc3nc(N)nc(N)c3n2)c2ccccc12)C(=O)OCC  45.4%
23. Nc1cc(-c2ccc(Cl)cc2)nn1-c1nnc(/C=C/c2ccco2)c(=O)[nH]1  37.9%
24. COC12C=C/C(=C(/C(=O)OCc3csc(SC)n3)C(=O)CCCCCCCCC3(OC)C=C/C(=C(/C(=O)OCc4cnc(SC)s4)C(=O)CCCCCCCC1)O3)O2 (stereo not given)  21.5%
25. O=C1NC(=O)C(c2coc3cc(Br)ccc23)=C1c1c[nH]c2ccccc12  20.1%
26. COc1ccc(C2CC(c3ccccc3)=NN2C(=O)c2cc(OC)c(OC)c(OC)c2)cc1O (stereo not given)  17%
27. COCCOC(C)C(/C=N/NC(N)=S)=N/NC(N)=S (stereo not given)  13.9%
28. Cc1ccc(S(=O)(=O)OCC#CCOS(=O)(=O)c2ccc(C)cc2)cc1  12.4%
29. CC(C)(C)c1ccc(C(=O)N/N=C/c2ccc(O)cc2O)cc1  12.1%

`C=C(C)[C@@H]1CC[C@]2(C)[C@H](C=CC3=C4C[C@@](C)(CO)CC[C@]4(C)CC[C@]32C)[C@@]1(C)CCCN` was tested, and the growth was -58.8% (active).
In the case of `O=S(=O)(Nc1ccc2ccccc2c1)c1ccc(-c2cnc(C3CC3)o2)cc1`, the growth is reported as 1.73% (active).
With `O=C(NCCCCCCNC(=O)OCc1ccc2c(Cl)cc(Cl)c(O)c2n1)OCc1ccc2c(Cl)cc(Cl)c(O)c2n1` the growth was -73.6% (active).
`COc1ccc(/C=C2\c3cc(OC)c(OC)c(OC)c3CC[C@@H]2O)cc1F` was tested, and the growth was 4.82% (active).
For `Cn1c2ccccc2c2c3c(c4c5cc(Br)ccc5n(C)c4c21)C(=O)N(O)C3=O`, the growth was 6.42% (active).
`CCOC(=O)/C(=C(/C)NCC(C)C)c1cc(O)c(O)c2c(C)cc(=O)[nH]c12` was tested, and the growth was 6.74% (active).
With `Cc1nc2ccccc2c(/C=C/c2ccc(F)cc2)c1C(=O)/C=C/c1ccccc1` the growth was -15.4% (active).
`O=CN1N=C(c2cccc(Nc3ccnc4cc(Cl)ccc34)c2)CC1c1ccc(Cl)cc1` (stereo not given) was tested, and the growth was -17% (active).
With `c1ccc(-c2c(-c3ccccc3)[n+](Cc3ccc4ccccc4c3)cn2Cc2ccc3ccccc3c2)cc1` the growth was -91.1% (active).
In the case of `COc1ccc(Cl)cc1Nc1nc(C(F)(F)F)ccc1C(=O)N/N=C/c1ccc([N+](=O)[O-])cc1`, the growth is reported as -1% (active).
In the case of `Fc1cc2[nH]ncc2c2c3c(c(-c4cn[nH]c4C(F)(F)F)nc12)CCCC3`, the growth is reported as -11.3% (active).
